Measured values from PubChem BioAssay (Tox21).
“And” between values parts separate entries of the source, which are not always exact repeats. Identical values can stand only once. Results filed as inconclusive are left out. A call without a number means that no potency is given here. The source holds several records for some structures; these can differ, active in one and inactive in another. The source made the active and inactive calls. Unless noted, calls come from the whole dose curve.

Experiments:
[1] = Nuclear factor erythroid 2-related factor 2/antioxidant responsive element (Nrf2/ARE) small molecule agonists: qHTS cell viability counter screen in human keratinocytes (AID 1919968; active = well fitted curve in the direction sought with a large enough effect in the repeat runs; an effect the other way counts as inactive or inconclusive; note: nearly all actives have a fitted effect of over 55% in size; note: potency is the fitted concentration of half-maximal effect)
Summary of the method: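 Fluorescence read-out from CellTiter-Fluor after 1 h at 37 C. Wells held HaCaT-derived ARE-luciferase reporter cells (1,500/well) treated 23 h with DMSO-dissolved compounds. Run in the same wells as the luciferase agonist read.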

[2] = target: KiSS-1 receptor (Homo sapiens) (UniProt Q969F8); test: Human kisspeptin (KISS1R) small molecule agonists, calcium flux assay in KISS1R-HEK293 cells (AID 1920064; active = well fitted curve in the direction sought with a large enough effect in the repeat runs; an effect the other way counts as inactive or inconclusive)
Summary of the method: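 Calcium flux read-out: kinetic fluorescence at Ex/Em=480/540, 1 s intervals over 3 min, after pin-tool compound addition to dye-loaded KISS1R-HEK293 cells. Fifteen concentrations, triplicates.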

[3] = G protein-coupled receptor (GPCR) small molecule agonists, calcium flux assay: HEK293 wild type cell line counter screen (AID 1920065)
Summary of the method: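 Agonist mode; 18 h seeding at 37 C, 1 h dye load at 37 C; compounds pinned from DMSO, ATP as positive control; kinetic fluorescence 480/540 nm, 3 min, 1 s reads; 15 concentrations, triplicate.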

[4] = p53 small molecule agonists, cell-based qHTS assay with human liver microsomes (AID 1963577);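 note: p53 response element beta-lactamase reporter cells with liver microsomes plus NADPH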
Summary of the method: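 Steps: plate p53RE-bla cells, incubate 5 h at 37 C; add compound in DMSO; add microsomes (0.5 mg/mL final) and NADPH (0.5 mg/mL final); incubate 16 h at 37 C; add LiveBLAzer, 2 h RT; read fluorescence.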

[5] = p53 small molecule agonists, cell-based qHTS assay with rat liver microsomes (AID 1963578)
Summary of the method: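 Metabolic activation is supplied by rat liver microsomes with NADPH (each 0.5 mg/mL final). p53RE-bla cells incubate with compound 16 h at 37 C; reporter activity is measured by LiveBLAzer fluorescence.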

[6] = p53 small molecule agonists, cell-based qHTS assay with human liver microsomes: qHTS cell viability counter screen (AID 1963579); note: nearly all actives have a fitted effect of over 45% in size
Summary of the method: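 After the 460/530 nm beta-lactamase read, CellTiter-Glo was added to the same wells and luminescence measured after 30 min at room temperature, giving viability of p53RE-bla cells treated 16 h with compounds plus microsomes and NADPH.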

[7] = p53 small molecule agonists, cell-based qHTS assay with rat liver microsomes: qHTS cell viability counter screen (AID 1963580); note: nearly all actives have a fitted effect of over 45% in size
Summary of the method: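 Cytotoxicity counter screen: intracellular ATP measured by CellTiter-Glo luminescence in the same wells as the beta-lactamase reporter read, on HCT-116 p53RE-bla cells exposed 16 h at 37 C to compounds with rat liver microsomes and NADPH, each 0.5 mg/mL final.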

[8] = p53 small molecule agonists, cell-based qHTS assay: qHTS cell viability counter screen (AID 1963581); note: nearly all actives have a fitted effect of over 45% in size
Summary of the method: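 Cytotoxicity read-out: ATP-based luminescence (CellTiter-Glo, 30 min RT) measured in the same wells as the p53 reporter assay, HCT-116 p53RE-bla cells, 16 h compound exposure at 37 C.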

[9] = p53 small molecule agonists, cell-based qHTS assay (AID 1963582; active = well fitted activation curve with a large enough effect in the signal ratio in the repeat runs, not every such curve was filed as active; the % refers to the signal ratio)
Summary of the method: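 Fluorescence intensity read-out of a beta-lactamase reporter under a p53 response element. Cells were exposed to DMSO-dissolved compounds for 16 h at 37 C, then developed with FRET substrate for 2 h at RT.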

[10] = target: 5-hydroxytryptamine receptor 2A (Homo sapiens) (UniProt P28223); test: 5-hydroxytryptamine receptor 2A (HTR2A) small molecule antagonists, cell-based qHTS assay (AID 1963586); note: nearly all actives have a fitted effect of over 45% in size
Summary of the method: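 CHO cells stably expressing human HTR2A were plated for 18 h at 37 C, then loaded with calcium dye for 1 h. Compounds were preincubated 5 min at room temperature before DOI (4 nM solution) was added. Kinetic fluorescence was read for 3 min.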

[11] = target: Muscarinic acetylcholine receptor M1 (Homo sapiens) (UniProt P11229); test: Cholinergic receptor muscarinic 1 (CHRM1) small molecule antagonists, cell-based qHTS assay (AID 1963588); note: nearly all actives have a fitted effect of over 40% in size
Summary of the method: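 Compounds were tested at 15 concentrations in three independent runs. Dye-loaded CHRM1-CHO cells were exposed 5 min at room temperature before stimulation by acetylcholine added at 50nM. Intracellular calcium was read kinetically on FDSS for 3 min.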

[12] = target: Muscarinic acetylcholine receptor M1 (Homo sapiens) (UniProt P11229); test: Cholinergic receptor muscarinic 1 (CHRM1) small molecule agonists, cell-based qHTS assay (AID 1963589); note: nearly all actives have a fitted effect of over 35% in size
Summary of the method: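 Calcium flux read-out: kinetic fluorescence at 1 sec intervals after pin-tool compound addition to dye-loaded CHRM1-CHO cells (human M1). Agonist mode; 15 concentrations tested in triplicate independent runs.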

[13] = cAMP Responsive Elements (CRE) small molecule antagonists, cell-based qHTS assay (AID 1963591; active = well fitted inhibition curve with a large enough effect in the signal ratio in the repeat runs, not every such curve was filed as active; the % refers to the signal ratio)
Summary of the method: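 HEK293T CRE-bla; 18 h preincubation; compound pin-transfer; NKH477 0.25 uM final, 3 h, 37 C; LiveBLAzer FRET substrate 2 h RT.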

[14] = target: Beta-2 adrenergic receptor (Homo sapiens) (UniProt P07550); test: Adrenergic beta2 receptor (ADRB2) small molecule antagonists, cell-based qHTS assay (AID 1963592); note: nearly all actives have a fitted effect of over 50% in size; note: potency is the fitted concentration of half-maximal effect
Summary of the method: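 Assay format: CHO-ADRB2 cells, 18-20hr seeding at 37C/5% CO2, then compound plus 1nM isoproterenol agonist mix for 0.5hr RT. Homogeneous time-resolved fluorescence cAMP detection after 1hr, expressed as 665/615 nm ratio.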

[15] = target: Beta-2 adrenergic receptor (Homo sapiens) (UniProt P07550); test: Adrenergic beta2 receptor (ADRB2) small molecule agonists, cell-based qHTS assay (AID 1963593);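 note: CHO cells stably overexpressing human ADRB2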
Summary of the method: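 CHO cells stably over-expressing ADRB2 were plated overnight at 37C, then dosed with compounds plus a stimulation mix containing 100uM IBMX and 25uM Ro-20-1724 for 0.5hr at room temperature. cAMP was measured by HTRF competition, 1hr.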

[16] = target: D(2) dopamine receptor (Homo sapiens) (UniProt P14416); test: Dopamine D2 receptor (DRD2) small molecule agonists, cell-based qHTS assay (AID 1963594); note: nearly all actives have a fitted effect of over 35% in size
Summary of the method: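 HEK293 cells stably expressing human DRD2, pre-treated with PDE inhibitor Ro20-1724 (0.1 mM final) and compound 10 min at room temperature, then stimulated with NKH477 (200nM […]) for 30 min. cAMP read by HTRF (665/620 nm).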

[17] = target: 5-hydroxytryptamine receptor 2A (Homo sapiens) (UniProt P28223); test: 5-hydroxytryptamine receptor 2A (HTR2A) small molecule agonists, cell-based qHTS assay (AID 1963587); note: nearly all actives have a fitted effect of over 30% in size
Summary of the method: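 CHO cells stably expressing human HTR2A, plated 18 h, loaded with calcium dye 1 h at 37 C. Agonist mode: compounds added and intracellular calcium fluorescence recorded kinetically for 2 min at 1 sec intervals.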

[18] = cAMP Responsive Elements (CRE) small molecule agonists, cell-based qHTS assay (AID 1963590)
Summary of the method: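 Beta-lactamase reporter readout: LiveBLAzer B/G FRET substrate, 2 h at room temperature, added after 3 h compound treatment of CRE-bla HEK 293T cells at 37 C/5% CO2.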

[19] = target: D(2) dopamine receptor (Homo sapiens) (UniProt P14416); test: Dopamine D2 receptor (DRD2) small molecule antagonists, cell-based qHTS assay (AID 1963595; active = well fitted inhibition curve with a large enough effect in the signal ratio in the repeat runs, with a control signal flat; the % refers to the signal ratio)
Summary of the method: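 HEK293 cells stably expressing DRD2, preincubated with 0.1 mM Ro20-1724 and compounds 10 min, were stimulated with 200 nM NKH477 plus 12 nM quinpirole for 30 min at room temperature; cAMP measured by HTRF (665/620 nm).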

[20] = Nuclear factor erythroid 2-related factor 2/antioxidant responsive element (Nrf2/ARE) small molecule agonists: luciferase reporter gene qHTS assay in human keratinocytes (AID 1919969); note: nearly all actives have a fitted effect of over 35% in size

Sequence of D(2) dopamine receptor (Homo sapiens) (P14416 whole entry, looked up): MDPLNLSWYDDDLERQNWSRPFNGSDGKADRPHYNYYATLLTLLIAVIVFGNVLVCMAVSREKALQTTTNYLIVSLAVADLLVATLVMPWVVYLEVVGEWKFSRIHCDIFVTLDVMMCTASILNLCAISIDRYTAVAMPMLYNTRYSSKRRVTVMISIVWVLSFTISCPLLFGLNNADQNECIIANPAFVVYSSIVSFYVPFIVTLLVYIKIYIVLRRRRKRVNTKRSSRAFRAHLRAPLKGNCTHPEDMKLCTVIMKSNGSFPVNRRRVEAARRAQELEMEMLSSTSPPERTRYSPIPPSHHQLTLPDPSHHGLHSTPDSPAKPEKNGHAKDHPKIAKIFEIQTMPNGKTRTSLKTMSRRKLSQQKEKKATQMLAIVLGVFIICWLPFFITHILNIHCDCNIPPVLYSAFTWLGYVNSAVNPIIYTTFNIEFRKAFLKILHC
Sequence of KiSS-1 receptor (Homo sapiens) (Q969F8 whole entry, looked up): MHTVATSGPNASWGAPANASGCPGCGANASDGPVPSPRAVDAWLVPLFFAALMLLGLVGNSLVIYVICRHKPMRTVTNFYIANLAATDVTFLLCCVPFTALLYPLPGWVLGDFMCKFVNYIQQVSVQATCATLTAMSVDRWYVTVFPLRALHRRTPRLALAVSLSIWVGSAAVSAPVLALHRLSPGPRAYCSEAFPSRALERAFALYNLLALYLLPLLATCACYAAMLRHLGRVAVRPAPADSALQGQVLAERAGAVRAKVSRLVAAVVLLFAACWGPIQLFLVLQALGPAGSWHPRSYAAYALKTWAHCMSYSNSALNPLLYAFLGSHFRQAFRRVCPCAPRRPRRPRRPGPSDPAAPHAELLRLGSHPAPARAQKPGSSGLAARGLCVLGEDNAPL
Sequence of Muscarinic acetylcholine receptor M1 (Homo sapiens) (P11229 whole entry, looked up): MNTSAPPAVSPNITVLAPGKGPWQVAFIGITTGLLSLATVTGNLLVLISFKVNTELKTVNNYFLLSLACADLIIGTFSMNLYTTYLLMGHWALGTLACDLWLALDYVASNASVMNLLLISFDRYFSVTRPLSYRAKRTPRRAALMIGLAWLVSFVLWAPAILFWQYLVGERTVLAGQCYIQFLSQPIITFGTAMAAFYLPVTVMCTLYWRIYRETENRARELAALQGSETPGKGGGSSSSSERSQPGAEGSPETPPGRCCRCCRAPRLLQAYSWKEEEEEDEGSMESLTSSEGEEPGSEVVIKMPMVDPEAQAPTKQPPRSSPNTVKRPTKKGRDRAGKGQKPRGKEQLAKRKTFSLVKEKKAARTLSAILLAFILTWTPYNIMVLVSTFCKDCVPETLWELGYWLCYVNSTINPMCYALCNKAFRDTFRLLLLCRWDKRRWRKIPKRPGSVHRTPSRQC
Sequence of Beta-2 adrenergic receptor (Homo sapiens) (P07550 whole entry, looked up): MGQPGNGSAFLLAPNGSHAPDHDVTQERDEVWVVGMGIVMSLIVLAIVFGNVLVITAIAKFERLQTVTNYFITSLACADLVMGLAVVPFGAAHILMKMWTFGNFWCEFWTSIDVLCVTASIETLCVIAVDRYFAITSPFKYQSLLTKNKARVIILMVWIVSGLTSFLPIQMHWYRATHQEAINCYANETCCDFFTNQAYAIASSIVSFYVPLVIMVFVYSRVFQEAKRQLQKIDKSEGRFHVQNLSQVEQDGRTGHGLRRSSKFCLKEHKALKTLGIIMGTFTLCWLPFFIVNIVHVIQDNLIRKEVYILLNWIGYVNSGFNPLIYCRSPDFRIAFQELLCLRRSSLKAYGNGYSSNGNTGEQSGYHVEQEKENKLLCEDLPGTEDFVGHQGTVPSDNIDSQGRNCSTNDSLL
Sequence of 5-hydroxytryptamine receptor 2A (Homo sapiens) (P28223 whole entry, looked up): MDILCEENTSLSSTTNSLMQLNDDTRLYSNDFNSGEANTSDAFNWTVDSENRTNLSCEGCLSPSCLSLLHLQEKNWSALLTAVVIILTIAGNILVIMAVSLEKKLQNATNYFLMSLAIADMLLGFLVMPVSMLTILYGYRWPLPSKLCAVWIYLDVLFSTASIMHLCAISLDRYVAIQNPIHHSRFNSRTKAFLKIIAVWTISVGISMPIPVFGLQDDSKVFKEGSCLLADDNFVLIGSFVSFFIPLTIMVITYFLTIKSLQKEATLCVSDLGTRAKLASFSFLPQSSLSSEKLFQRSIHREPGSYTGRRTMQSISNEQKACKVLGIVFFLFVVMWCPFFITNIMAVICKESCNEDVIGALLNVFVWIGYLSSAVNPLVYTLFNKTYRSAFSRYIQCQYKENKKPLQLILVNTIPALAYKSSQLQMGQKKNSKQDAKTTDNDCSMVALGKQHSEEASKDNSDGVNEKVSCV

| Structure (SMILES) | Potency [1] | Potency [2] | Potency [3] | Potency [4] | Potency [5] | Potency [6] | Potency [7] | Potency [8] | Potency [9] | Potency [10] | Potency [11] | Potency [12] | Potency [13] | Potency [14] | Potency [15] | Potency [16] | Potency [17] | Potency [18] | Potency [19] | Potency [20] |
| --- | --- | --- | --- | --- | --- | --- | --- | --- | --- | --- | --- | --- | --- | --- | --- | --- | --- | --- | --- | --- |
| O=C1OC(=O)c2ccc3c4c(ccc1c24)C(=O)OC3=O | inactive | inactive | inactive | inactive | inactive | inactive | inactive | inactive | inactive | inactive | inactive | inactive | inactive | inactive | inactive | inactive |  |  |  |  |
| CC(C)CC(O)Cc1ccccc1 (stereo unspecified) | inactive | inactive | inactive | inactive | inactive | inactive | inactive | inactive | inactive | inactive | inactive | inactive | inactive | inactive | inactive | inactive | inactive | inactive | inactive |  |
| O=C(OCCOCCO)c1ccccc1Nc1cccc(C(F)(F)F)c1 | inactive | inactive | inactive | inactive | inactive | inactive | inactive | inactive |  | inactive | inactive | inactive | inactive | inactive | inactive | inactive | inactive | inactive | inactive |  |
| CC(C)CC(C)(O)C#CC(C)(O)CC(C)C (stereo unspecified) | inactive | inactive | inactive | inactive | inactive | inactive | inactive | inactive | inactive | inactive | inactive | inactive | inactive | 59.9 µM (active) and inactive | inactive | inactive | inactive | inactive | inactive |  |
| CN(C)N=Nc1ccccc1 | inactive | inactive | inactive | inactive | inactive | inactive | inactive | inactive | inactive | inactive | inactive | inactive | inactive | inactive | inactive | inactive |  | inactive | inactive |  |
| C=CC(=O)O[C@H]1C[C@@H]2CC[C@@]1(C)C2(C)C | inactive |  | inactive | inactive | inactive |  | inactive | inactive | inactive | inactive | inactive | inactive | inactive | inactive | inactive |  | inactive | inactive | inactive | inactive |
| N#C[C@@H]1C[C@@H]2C[C@@H]2N1C(=O)[C@@H](N)C12CC3CC(CC(O)(C3)C1)C2 | inactive |  |  | inactive | inactive | inactive | inactive | inactive | inactive |  | inactive | inactive | inactive | inactive | inactive | inactive | inactive | inactive | inactive | inactive |
| COC(=O)c1cc(Cl)ccc1OC | inactive | inactive | inactive | inactive | inactive | inactive | inactive | inactive | inactive | inactive | inactive | inactive | inactive | inactive | inactive | inactive |  | inactive | inactive |  |
| COc1cccc(OC)c1C(=O)O | inactive |  | inactive | inactive | inactive | inactive | inactive | inactive | inactive | inactive | inactive | inactive |  | inactive | inactive | inactive | inactive | inactive | inactive | inactive |
| C1=C\CC/C=C\CC/C=C\CC/1 | inactive | inactive | inactive | inactive | inactive | inactive | inactive | inactive | inactive | inactive | inactive | inactive | inactive | inactive |  | inactive | inactive | inactive | inactive |  |
| CCC(CO)(CO)CO | inactive | inactive | inactive | inactive | inactive | inactive | inactive | inactive | inactive |  | inactive | inactive | inactive | inactive |  | inactive | inactive | inactive |  |  |
| O=S(=O)(O)CCS | inactive | inactive | inactive | inactive | inactive | inactive | inactive | inactive | inactive |  |  |  | inactive | inactive |  | inactive |  | inactive |  |  |
| COc1cccc2c1C(=O)c1c(O)c3c(c(O)c1C2=O)C[C@@](O)(C(C)=O)C[C@@H]3O[C@H]1C[C@H](N)[C@H](O)[C@H](C)O1 | 6.15 µM (active) and 2.37 µM (active) | inactive | inactive |  |  |  |  |  |  |  |  |  |  |  |  |  |  |  |  |  |
| CC(C)(C)NC[C@H](O)COc1nsnc1N1CCOCC1 | inactive | inactive | inactive | inactive | inactive | inactive | inactive | inactive | inactive |  |  |  | inactive |  |  | inactive |  | inactive | inactive |  |
| Cc1ccc2n[nH]nc2c1 | inactive | inactive | inactive | inactive | inactive | inactive | inactive | inactive | inactive | inactive | inactive | inactive | inactive | inactive | inactive | inactive | inactive |  | inactive |  |
